# Results: PubChem BioAssay AID588453 (National Center for Advancing Translational Sciences (NCATS), 2011)
# Screen size: about 390,000 compounds; about 4,000 (1%) were called active. Roughly 4% stayed inconclusive and do not appear here. What follows is part of a selection rich in actives, with near analogues and random picks from the rest. A number with no mark means an inactive call. The call rests on the fitted dose curve; in most records, active means well fitted inhibition curve with a large enough effect; inconclusive means small, poorly fitted or top-dose-only effect; inactive means no such curve, though single readings can be large or run the other way.
# Target: Thioredoxin reductase 1, cytoplasmic (Rattus norvegicus) (UniProt O89049)
# Experiment: qHTS Assay for Inhibitors of Mammalian Selenoprotein Thioredoxin Reductase 1 (TrxR1): qHTS; further: nearly all actives have a fitted effect of over 65% in size
# Conditions: recombinant rTrxR1, NADPH fluorescence consumption, selenite substrate; series mostly up to 114 µM; activity change, negative = inhibition: at the top concentration
# Method in brief: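 Rat TrxR1 (90 nM in the dispensed reagent) was pre-reduced with 400 uM NADPH for 5 min at room temperature, then incubated with compound for 15 min. After 400 uM selenite was added, NADPH fluorescence (Ex 340/Em 450 nm) was followed for 8 min.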
# On the % scale 0 is the no-effect control and ±100 the full control effect; potency means the concentration at half of the fitted maximal effect.
# Thioredoxin reductase 1, cytoplasmic (Rattus norvegicus), sequence (O89049 whole entry, looked up): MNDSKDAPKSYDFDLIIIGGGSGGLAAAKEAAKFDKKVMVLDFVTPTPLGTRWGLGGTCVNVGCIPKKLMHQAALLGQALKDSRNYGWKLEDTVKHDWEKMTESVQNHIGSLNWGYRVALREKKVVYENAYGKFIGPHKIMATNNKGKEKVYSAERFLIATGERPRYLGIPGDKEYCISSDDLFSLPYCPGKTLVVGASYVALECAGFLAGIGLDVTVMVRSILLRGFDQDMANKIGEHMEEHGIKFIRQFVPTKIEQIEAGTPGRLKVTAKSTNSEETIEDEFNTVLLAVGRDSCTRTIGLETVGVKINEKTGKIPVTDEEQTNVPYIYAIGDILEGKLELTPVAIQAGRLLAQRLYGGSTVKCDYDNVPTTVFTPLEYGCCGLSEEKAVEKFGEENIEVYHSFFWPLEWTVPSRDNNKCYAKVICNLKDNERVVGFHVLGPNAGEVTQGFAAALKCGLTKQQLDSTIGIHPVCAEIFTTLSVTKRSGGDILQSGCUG
SMILES,"activity change, negative = inhibition",Potency
Cc1ccc(C)c(N2CCN(Cc3nnc(-c4ccccc4)o3)CC2)c1,16.7%,
O=C(/C=C/Sc1ncn[nH]1)c1ccc(Cl)cc1,,0.447 µM (active)
COC(=O)C1=C(C)N(c2ccc(C)cc2)/C(=C/c2ccc(O)cc2)C1=O,9.2%,
COc1cc(OC)cc(C(=O)NCCc2csc3nc(-c4ccccc4F)nn23)c1,6.74% [at 57.1 µM],
NC(=O)CC[C@@H]1NC(=O)[C@H](CO)NC(=O)c2cc([N+](=O)[O-])cc(I)c2NCC[C@@H](C(N)=O)NC1=O,,70.8 µM (active)
Cc1cc(NC(=O)CSc2nc(=O)cc(N)n2-c2ccc(F)cc2)no1,8.12%,
Brc1nc2ncnc(NCc3ccco3)c2[nH]1,24.3% [at 0.0914 µM],
C[C@@H](NC(=O)OC(C)(C)C)c1nnc(S(=O)(=O)Cc2ccccc2)o1,,0.316 µM (active)
COc1ccc(OC)c(NC(=O)Cn2c(=O)n(Cc3ccccc3)c(=O)c3ccccc32)c1,23.8%,
COc1ccc(C=C(C#N)C#N)c(CSc2ccccn2)c1,,11.2 µM (active)
Cc1ccc(C)c(OCC(=O)Nc2sc3c(c2C#N)CCCC3)c1C,-9.89%,
COc1ccc(-n2c(SCC(=O)Nc3ccc(Cl)c(C)c3)nc3n[nH]c(C)c3c2=N)cc1,9.9% [at 57.1 µM],
COc1ccccc1CNC(=O)C(Cc1ccccc1)NS(=O)(=O)c1ccc2c(c1)oc(=O)n2C (configuration not stated),15.7%,
OC(Cc1ccc2ccccc2n1)c1ccc(Cl)c(Cl)c1 (configuration not stated),24.6% [at 0.0914 µM],
Cn1nnnc1SCC(=O)Nc1sccc1C(N)=O,13.4% [at 11.4 µM],
Cc1ccc(C)c(N2CCN(C(=O)Cc3c(C(=O)O)c(C)cn3C)CC2)c1,19.2% [at 57.1 µM],
CCCCOC(=O)CNc1nnc(SCC(=O)OCC)[nH]c1=O,,11.2 µM (active)
O=C(OCc1cc(Cl)ccc1OC(F)F)c1cccnc1,19.4%,
CN(N=O)c1ccc(C=C2c3ccccc3-c3ccccc32)cc1,11.1%,
CCC(=O)Nc1nnc(S(=O)(=O)N(CC(C)C)c2ccccc2)s1,14.3% [at 57.1 µM],
CCOC(=O)/C=C/C(=O)OCC(=O)NC(c1ccccc1)c1ccccc1,,28.2 µM (active)
COc1ccc(N2CCN(C(=O)CSCc3nc(-c4ccccc4Cl)oc3C)CC2)cc1,7.44%,
Cc1cccc(CN2Cc3cccc4c3[C@H](C=CC4)CC2=S)c1,-7.23%,
C[C@H](CO)N1C[C@H](C)[C@H](CN(C)C(=O)Nc2ccc(C(F)(F)F)cc2)Oc2c(NC(=O)c3ccncc3)cccc2C1=O,,56.2 µM (active)
CC(C)(C)c1ccc(C(CC(=O)O)NS(=O)(=O)Cc2ccccc2)cc1 (configuration not stated),26.7%,
COc1cc(C(=O)NCC(c2ccc(Cl)cc2)N2CCOCC2)cc(OC)c1OC (configuration not stated),8.59%,

SMILES,"activity change, negative = inhibition",Potency
O=C(Cn1cc(SCc2cccc(Cl)c2)c2ccccc21)N1CCCCC1,17%,
Cc1cccc(N2CCN(C(c3ccc(N(C)C)cc3)c3nnnn3C(C)(C)C)CC2)c1C (configuration not stated),,11.2 µM (active)
COc1ccccc1NC(=O)c1oc2ccccc2c1NC(=O)COc1ccccc1OC,16.3%,
O=C(Nc1ccc2oc(-c3ccc(O)c(Br)c3)nc2c1)c1cc2ccccc2o1,13.4%,
N#C/C(=C/c1ccc(N2CCOCC2)o1)C(=O)N1CCOCC1,,50.1 µM (active)
Cn1c(SCC(=O)Nc2ccc(N3CCOCC3)cc2)nnc1C(F)(F)F,15.9%,
O=C(O)C1=C/C(=C/C=[N+]2c3cc(O)c(O[C@H]4OC(CO)[C@@H](O)[C@@H](O)[C@@H]4O)cc3C[C@@H]2C(=O)[O-])C[C@H](C(=O)O)N1 (some centres not stated),-0.117%,
Cc1cccc(-n2ncc(C(=O)N3CCN(c4ccc(Cl)cc4)CC3)c2C2CCN(C(=O)OC(C)(C)C)CC2)c1,5.36%,
Cc1cccc(NC(=O)C2CCN(S(=O)(=O)c3c(C)noc3/C=C/c3ccco3)CC2)c1,-7.03%,
O=C(NCC1CC1)C1(C(F)(F)F)C/C(=C\CCO)CCCO1 (configuration not stated),18.4% [at 57.1 µM],
Cc1cc(F)ccc1NS(=O)(=O)c1ccc(-n2cccn2)cc1,24.6%,
O=C(/C=C/c1ccc([N+](=O)[O-])o1)NNC(=O)c1ccc(F)cc1,,3.16 µM (active)
C/[N+]([O-])=C\c1ccc([N+](=O)[O-])o1,,11.2 µM (active)
CCOc1ccc(C2CC(=O)c3c([nH]c(C(=O)OCc4ccccc4)c3C)C2)cc1 (configuration not stated),23%,
CCCCS(=O)(=O)c1oc(-c2cccs2)nc1S(=O)(=O)c1ccccc1,,0.447 µM (active)
C=C(Br)CN1CCN(CC(=C)Br)CC1,,12.6 µM (active)
Cc1ccc2nc(COc3cccc(NC(=O)c4ccccc4Cl)c3)cc(=O)n2c1,8.09% [at 57.1 µM],
C=CCNC(=O)c1ccc2nc(-c3ccco3)c(-c3ccco3)nc2c1,,7.94 µM (active)
COc1cccc(N(CC(=O)NCCSc2ccccn2)S(C)(=O)=O)c1,25.6%,
COc1ccc(-c2cn3c(n2)sc2cc(C(=O)Nc4ccccc4F)ccc23)cc1,18.2%,
Clc1ccccc1CSc1nnc(-c2ccco2)c(-c2ccco2)n1,,5.01 µM (active)
CCc1ccc(CNC(=O)c2cc3cc4ccc(OC)cc4nc3o2)cc1,19.9%,
Cc1[nH]c2ccccc2c1C(=O)C(=O)N(C)c1ccccc1,14.2%,
COc1ccc(N2C(=O)CS(=O)(=O)C23C(=O)N(Cc2ccc(C)cc2)c2ccccc23)cc1Cl (configuration not stated),23.5%,
O=S(=O)(c1ccccc1)c1nc(Cc2ccccc2)oc1N1CCOCC1,,1.58 µM (active)
Cc1cccc(N2CCN(C3=C(c4ccccc4)C(=O)c4ccccc43)CC2)c1C,3%,

SMILES,"activity change, negative = inhibition",Potency
CCOc1cccc(C(=O)Nc2nnc(S(=O)(=O)N(C)c3ccc(C)cc3)s2)c1,20.4%,
COc1ccc(N2C(=O)CC(N3CCC(C(N)=O)CC3)C2=O)cc1 (configuration not stated),,50.1 µM (active)
OCC(O)C(O)C(O)C(O)C=Nc1ccc(/C=C/c2ccnc3ccccc23)cc1 (configuration not stated),18.2%,
Cc1c(Cl)cccc1NC(=O)Cn1cc(C(=O)c2cccs2)c2ccccc21,3.36%,
CCc1ccc(S(=O)(=O)N/N=C\c2ccc([N+](=O)[O-])o2)cc1,,14.1 µM (active)
N#Cc1ccc[n+](CC(=O)c2ccc(F)cc2)c1,-15.1%,
CCCCCCCNc1ccc(/C=C/c2ccnc3ccccc23)cc1,16.1%,
COc1ccc2[nH]c3c(c2c1)CCN(C(=O)CCC1CCCC1)C3c1ccc(F)cc1 (configuration not stated),10.3%,
O=C(O)C1CC(=O)N(Cc2cccnc2)C1 (configuration not stated),-3.09%,
O=C(Nc1cccnc1)c1cc2cc(Br)ccc2oc1=O,-6.18% [at 57.1 µM],
Cc1ccc(-c2nc(CS(=O)(=O)CC(=O)NCc3ccccc3Cl)c(C)o2)cc1,-6.56%,
O=C(Nc1ccc2nc(SCCOc3ccccc3)sc2c1)c1ccco1,-12.7%,
COc1cccc(Cn2c(SCc3ccc(C(=O)N4CCCCC4)cc3)nc3ccncc32)c1,-22.6%,
CCC(=O)N1CCc2cc(Br)cc(S(=O)(=O)CCC(=O)NCc3ccccc3OC)c21,13.2%,
CCn1c(CNC(=O)c2ccco2)nnc1SCC(=O)Nc1cccc(F)c1,27.1%,
O=C(Nc1ccc2nc(SCC(=O)N3CCCc4ccccc43)sc2c1)c1ccc(Cl)cc1,38.1%,
NC(=O)CC[C@@H]1NC(=O)[C@@H]2CCCN2C(=O)c2cc([N+](=O)[O-])cc(F)c2NCCC[C@@H](C(N)=O)NC1=O,,12.6 µM (active)
Cc1nn(-c2ccc(N3CCCCC3)nn2)c(C)c1CCC(=O)NCc1ccc(F)cc1,15.3% [at 57.1 µM],
COc1ccc(-c2onc(C)c2C)cc1S(=O)(=O)NCCc1ccccc1,9.73% [at 57.1 µM],
Cc1noc(C)c1NC(=O)Nc1ccc2c(c1)C(=O)N([C@H](C)CO)C[C@H](C)[C@@H](CN(C)C(=O)Nc1ccc(C(F)(F)F)cc1)O2,-11.5%,
Cc1ccc(NC(=O)CN2C(=O)C(c3ccc(F)cc3)=NC23CCCCCC3)c(C)c1,11.7%,
O=C1C2C(c3ccccc3)CC=CC2C(c2ccoc2)N1Cc1ccccc1 (configuration not stated),-7.81%,
Cc1cccc(-n2ccnc2SCC(=O)Nc2cccc3ccccc23)c1C,12.3% [at 57.1 µM],
CC(C)[C@@H](NC(=O)OC(C)(C)C)C(=O)NCC1CCC(C(=O)N[C@@H](Cc2ccccc2)C(=O)O)CC1 (some centres not stated),17.4% [at 57.1 µM],
COc1cc(C(=S)N2CCOCC2)cc(OC)c1OC(=O)c1ccc([N+](=O)[O-])cc1[N+](=O)[O-],7.04% [at 57.1 µM],
COc1ccc2c(c1)CCc1c(C(=O)Nc3cc(C)ccc3O)noc1-2,24%,

SMILES,"activity change, negative = inhibition",Potency
COc1ccc(-c2nc3nc(C)cc(C)n3c2Nc2c(C)cccc2C)cc1,5.66%,
Cc1ccc(Cl)cc1NC(=O)CSc1nccn1C,30% [at 57.1 µM],
Cc1ccc(C=O)cc1Cl,27.3%,
CC(/C=C/c1ccco1)=N/NC(=O)C1COc2ccccc2O1 (configuration not stated),,56.2 µM (active)
Cc1cc(C)c(NC(=O)CN2C(=O)c3cccnc3Oc3ccc(Cl)cc32)c(C)c1,12%,
O=C1C=CC(=O)N1c1ccc(N2CCCCC2)cc1,,0.708 µM (active)
Cc1cccc(-c2nnc(SC(C)C(=O)Nc3ccccc3)n2C)c1 (configuration not stated),6.51%,
O=C(Nc1ccc2nc(SCCOc3ccccc3Cl)sc2c1)c1ccco1,-8.93%,
O=C(CC1N=C2c3ccccc3N=C(SCc3ccc(F)cc3)N2C1=O)NCc1cccs1 (configuration not stated),1.84% [at 57.1 µM],
Cc1cccc(N2CCN(C(=O)c3ccc4c(c3)CCN4S(=O)(=O)c3ccccc3)CC2)c1C,23.9%,
COC(=O)c1ccc(NC(=O)CCc2c(C)nc3c(c(C)nn3-c3ccc(C)cc3)c2C)cc1,-16%,
CCCCC(CCCC)c1ccc(C=Nc2ccc(/C=C/c3ccnc4ccccc34)cc2)cc1,-17.9%,
O=C(NCc1cccnc1)C(=O)NCC(c1cccnc1)N1CCN(c2ccccc2)CC1 (configuration not stated),0.912%,
COc1cccc(N2CC(NC(=O)/C=C\c3ccccc3)CC2=O)c1 (configuration not stated),,inactive
CCCCOc1ccc(C(=O)NO)cc1,16.9%,
Cc1ccc(CCNC(=O)c2ccc(CS(=O)(=O)Cc3cccc(C)c3)o2)cc1,4% [at 57.1 µM],
O=C(NC(=S)NC1CCSC1=O)c1ccccc1F (configuration not stated),9.7%,
CN(C)c1ccc(/C=N\Nc2ccc([N+](=O)[O-])cc2[N+](=O)[O-])cc1Cl,26.5% [at 0.0914 µM],
Cc1cc(NC(=O)CCC(=O)N(CC(=O)NC2CCCC2)c2ccc(F)cc2)no1,27.1% [at 57.1 µM],
C=CCN1C(=O)C(O)(CC(=O)c2ccc(Cl)cc2)c2ccccc21 (configuration not stated),,35.5 µM (active)
COC(=O)c1cc(NC(=O)c2cnc(SC)nc2-c2ccccc2)cc(C(=O)OC)c1,7.82% [at 57.1 µM],
COc1cc(OC)c(OC)cc1/C=C1\C=Cc2ccccc21,-6.02%,
COc1ccc(OC)c(NC(=O)CSc2nc3ccccc3nc2N2CCCCC2)c1,-6.8%,
Cc1ccc(COC(=O)CN2C(=O)NC3(CCCC3)C2=O)cc1,27.7%,
